D1 ag: activates the human D1 dopamine receptor | P21728 | HEK293 T-REx D1 cells, calcium flux, agonist mode | activation, % at 2 µM | 360,000 tested, 1% active | AID 504660; further: 0% is about no effect
Target sequence (P21728 whole entry, looked up): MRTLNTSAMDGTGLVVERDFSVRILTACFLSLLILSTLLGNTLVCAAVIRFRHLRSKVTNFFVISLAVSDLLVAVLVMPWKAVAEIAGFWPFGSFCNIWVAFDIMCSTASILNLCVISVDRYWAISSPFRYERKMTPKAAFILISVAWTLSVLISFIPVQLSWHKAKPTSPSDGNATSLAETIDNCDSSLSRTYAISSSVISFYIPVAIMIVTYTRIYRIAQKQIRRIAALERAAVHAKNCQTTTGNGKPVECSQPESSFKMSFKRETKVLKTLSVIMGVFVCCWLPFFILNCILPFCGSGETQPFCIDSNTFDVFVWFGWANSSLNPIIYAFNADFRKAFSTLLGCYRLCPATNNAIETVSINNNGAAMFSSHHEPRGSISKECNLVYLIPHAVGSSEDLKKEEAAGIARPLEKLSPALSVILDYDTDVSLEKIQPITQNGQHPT
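Inducible HEK293 T-REx D1 cells, force-coupled to calcium signalling, were plated at 4000 cells/well with tetracycline and held overnight at 30 C. After no-wash calcium dye loading, compound-evoked calcium rise over 180 s flagged agonists.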
D1 antagonist: blocks dopamine activation of the human D1 receptor; HEK293 TREx D1 cells, calcium flux, dopamine EC80; active compounds read low; P21728; AID 504652; 360,000 tested, 3.2% active; activity change, negative = inhibition, % at 10 µM; in the data active means activity change below about -30%; further: on the % scale 0 is the no-effect control and ±100 the full control effect
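Cells carrying a force-coupled, tetracycline-inducible human D1 receptor report calcium flux. Each well gets a 10 s baseline, compound with 180 s monitoring, then an EC80 dopamine stimulus with a second 180 s kinetic read.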
TRHR PAM: TRH receptor (human) allosteric enhancement; P34981; TRHR cells, fluo-8 calcium fluorescence, EC20 TRH enhancement; enhancement, % at 2 µM; 360,000 tested, 0.66% active; in the data active means enhancement above about 30%; further: 0% is about no effect
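TRHR-expressing cells loaded with fluo-8 calcium dye were read kinetically (ex 480/em 530) during compound addition, then stimulated with an EC20 of TRH (10 nM final). Enhancement of the Gq-mediated intracellular calcium response was scored.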
TRHR ag: TRH receptor (human) agonism. activation, % at 2 µM. TRHR cells, calcium flux fluo-8, FDSS agonist mode. AID 493084. 360,000 tested, 0.18% active. P34981; further: 0% is about no effect
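In this calcium-flux screen, cells bearing human TRHR are dye-loaded with fluo-8, baselined for 10 cycles, then exposed to library compounds; positive kinetic calcium responses during the agonist phase mark hits, with TRH as control.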
D1 PAM: potentiators of human D1 dopamine receptor; HEK293 TREx D1 cells, calcium flux, dopamine EC20 potentiation; potentiation, % at 10 µM; 360,000 tested, 0.036% active; in the data active means potentiation above about 30%; further: 0% is about no effect
* marks the source's active call; other numbers are inactive results; x = no result given; ! = a repeat was not active. Compounds with a hit are over-represented: about 4.7% of the library has one in this group of screens. Unless noted, no stated cut-off is given here; in the data, active means activation above about 30%; inactive means the rest.

SMILES | D1 ag | D1 antagonist | TRHR PAM | TRHR ag | D1 PAM
Cc1ccc(C)c(Nc2nn3c(=O)c4ccc(C(=O)N(C)Cc5ccccc5)cc4nc3s2)c1 | -0.8 | -25.7 | -2.1 | -0.4 | -3.1
Cc1ccc(N(Cc2cccs2)C(=O)c2ccc(Br)o2)cc1 | 7.6 | -19.0 | -10.6 | 0.2 | -1.8
CC(Oc1ccccc1)C(=O)OCc1cc(=O)n2nc(C(C)C)sc2n1 (stereo unspecified) | 6.7 | -6.7 | 4.5 | 0.5 | -3.0
Cc1ccc(NC(=S)NC(=O)Cc2ccccc2)c(O)c1 | 33.2* | -10.1 | 0.6 | 2.1 | 0.1
CCc1ccc(NC(=O)CC2C(=O)N(c3ccc(OC)cc3)C(=O)N2Cc2cccs2)cc1 (stereo unspecified) | 1.8 | -5.8 | 2.4 | -0.2 | -0.2
COC(=O)Cn1c2ccccc2c2nc3ccccc3nc21 | 4.0 | -37.0* | -2.1 | -0.5 | -1.6
CN(C)CCNc1nc2sc3c(c2c(=O)n1-c1ccc(F)cc1)CCCCC3 | 15.1 | 0.5 | 11.1 | 1.9 | 4.2
COc1cccc(NC(=O)C(OC(=O)CNC(=O)c2ccccc2)c2ccccc2)c1 (stereo unspecified) | -0.9 | 18.8 | 6.2 | -2.5 | 6.8
NC(=O)CC(NC(=O)Cc1cccc2ccccc12)c1ccc(NCc2ccccc2)c([N+](=O)[O-])c1 (stereo unspecified) | 2.8 | -31.1* | 9.2 | -0.3 | 0.8
CC(=O)c1ccc(N2CCN(C(=O)c3cc4cc5cc(C)ccc5nc4s3)CC2)cc1 | 0.5 | -9.2 | 49.1* | 0.6 | 1.2
CC(=O)Nc1ccc(S(=O)(=O)Nc2cccc(N(C)S(C)(=O)=O)c2)cc1 | 0.9 | -25.9 | 14.8 | -0.3 | -4.7
CCOc1cc(C2C(C#N)=C(N)OC3=C2C(=O)CC(C)(C)C3)cc([N+](=O)[O-])c1O (stereo unspecified) | 4.2 | 9.9 | -4.3 | -0.2 | -2.5
CCCCN(CCCC)CCNC(=O)c1cn(C)c2ccc(S(=O)(=O)N3CCOCC3)cc2c1=O | 0.0 | -35.0* | -0.9 | -0.5 | 0.7
O=C(Nc1cccnc1)c1cc2nc(C3CC3)cc(C(F)(F)F)n2n1 | -1.1 | -31.0* | 2.9 | -0.2 | -0.7
CN1CCc2cccc3c2[C@H]1Cc1ccc(O)c(O)c1-3 | 42.6*! | -90.4* | -7.4 | 3.0 | -6.8
COc1cccc(C(=O)Nc2ccc3[nH]ncc3c2)c1 | -1.9 | -33.6* | 1.1 | -0.7 | -8.3
CCOc1ccc(-c2nonc2NC(=O)c2oc3cc(C)c(C)cc3c2C)cc1OCC | -0.9 | -23.1 | 1.6 | 0.3 | -2.9
CSc1ncc(Cl)c(C(=O)N(Cc2ccc(C(C)C)cc2)C2CCS(=O)(=O)C2)n1 (stereo unspecified) | -0.8 | -0.9 | -3.1 | -0.5 | 0.6
Cc1cc(N/N=C/c2ccccc2Cl)nc(NCc2ccccc2)n1 | 5.5 | 7.6 | 0.5 | -1.4 | 0.6
O=C(COc1ccc(Nc2ccccc2)cc1)OCC(=O)N1CCCCC1 | 10.9 | -36.5* | -3.7 | -1.5 | -3.2
O=C(Cc1ccccc1[N+](=O)[O-])OCC(=O)c1c[nH]c2ccccc12 | 2.2 | -37.9* | 0.5 | -0.2 | -4.7
O=C(Nc1ccc2c(c1)OCCO2)N1CCN(c2ccc(F)cc2)CC1 | 6.5 | -0.3 | 0.0 | -0.9 | -7.2
Cc1ccc(-n2nc(C)c3c(C(=O)NCCc4ccccc4)cc(C)nc32)cc1 | 3.8 | 5.5 | 7.8 | 0.3 | 3.4
Cc1cc(C)cc(NC(=O)N2CCC(CN3CCCCCC3)CC2)c1 | -0.1 | 0.8 | 3.3 | 0.1 | 3.0
Cc1ccc(S(=O)(=O)c2cn(C)c3cc(N4CCCCC4)c(F)cc3c2=O)cc1 | -0.7 | -3.5 | 4.5 | -0.4 | -0.9
SMILES | D1 ag | D1 antagonist | TRHR PAM | TRHR ag | D1 PAM
Cc1cc(NC(=O)CN2C(=O)NC(C)(c3ccc(OC(F)F)cc3)C2=O)no1 (stereo unspecified) | 33.1* | 4.3 | 1.0 | 4.3 | -6.0
CCCCn1c(O)c(N=Nc2ccccc2O)c2ccccc21 | 30.1* | -0.8 | -5.8 | 8.6 | 2.3
N#CN1CCC(NS(=O)(=O)c2ccc(F)cc2)C1 (stereo unspecified) | -0.1 | -6.5 | 0.3 | 1.3 | 2.4
CCOC(=O)C1=C(CN2CCN(c3ccc(Cl)cc3)CC2)NC(=O)NC1c1ccc(F)cc1 (stereo unspecified) | -0.8 | -2.2 | -0.4 | -0.7 | -1.1
Cc1cc2nc3c(=O)n(CCc4ccccc4)c(=O)[nH]c3nc2cc1N | 352.3* | 3.4 | 24.4 | 142.0* | 3.2
Cc1cc(C)c(NC(=O)C2CCCN2CCO)c(C)c1 (stereo unspecified) | 1.2 | 13.3 | -2.3 | 1.6 | -1.8
COc1cc(/C=N/NC(=O)c2ccc3nc[nH]c3c2)cc(OC)c1OC | 0.0 | 7.1 | 14.4 | 1.6 | -1.4
COc1cc(/C=N\NC(=O)c2ccc(-c3ccccc3)cc2)cc(OC)c1O | -0.1 | -31.5* | -2.7 | -0.5 | -2.6
CCOc1ccccc1NC(=O)CSc1nc2ccccc2c2nc(CCn3cncc3C)nn12 | 3.5 | -10.1 | 1.1 | -0.9 | -1.9
CCC(C)[C@@H](C(=O)N1CCNCC1)n1cc(CCCN=C(N)N)nn1 (stereo partly specified) | 0.9 | -9.0 | -6.8 | 0.3 | 8.8
Cc1ccc(C(=O)NCCCN2CCOCC2)cc1S(=O)(=O)N1CCCCC1 | 2.6 | 2.3 | 0.1 | 0.1 | -5.6
CCOc1ccc(OCc2cccc(C(=O)Nc3ccc(CN4CCCCC4)cc3)c2)cc1 | 37.6* | -30.5* | -2.5 | 2.9 | -8.8
Cc1nn(-c2ccccc2)c(Cl)c1/C=N/NC(N)=O | 2.1 | -31.5* | -1.9 | -0.6 | 1.9
Cn1nnnc1SCCCNCc1ccc(-c2ccc(Br)cc2)o1 | 41.3* | -21.2 | 1.6 | 0.9 | -0.5
COc1ccc(-c2cc(C)no2)cc1S(=O)(=O)Nc1c(C)cc(C)cc1C | 3.2 | 8.6 | 6.6 | -0.1 | -1.6
N#CC1=C(N)Oc2cc(O)ccc2C1c1cccnc1 (stereo unspecified) | 1.8 | -3.1 | 7.3 | 0.1 | -6.5
Cn1c2cc(C=O)sc2c2cnn(Cc3ccccc3F)c(=O)c21 | -0.1 | 9.6 | 4.0 | -0.6 | 1.4
Cc1ccc(C(CC(=O)Nc2ccc(C)cc2C)N2Cc3ccccc3C2=O)cc1 (stereo unspecified) | 4.8 | -0.4 | -1.5 | -0.6 | -4.0
CC(=O)Nc1cccc2c1C(=O)N(c1cccc(OC(C)=O)c1)C2=O | 11.4 | 23.3 | -0.3 | -0.3 | -4.6
COc1ccc(NC(=S)NCc2cccnc2)cc1 | 1.3 | -30.6* | 1.3 | 0.1 | -0.6
COC(=O)c1cn(-c2ccccc2)c(C)c1C(=O)OC | 50.4* | 4.7 | 6.0 | -0.2 | -4.4
COC(=O)c1ccc(CSCc2ccc(C#N)cc2)cc1 | 8.1 | -35.1* | -11.0 | -0.9 | -11.8
COc1ccc(C(=O)/C(C#N)=N/Nc2cccc([N+](=O)[O-])c2)cc1 | 19.8 | -32.5* | -13.9 | 1.0 | -8.7
COCCCNC(=O)c1ccc(Cn2c(=O)c3cccn3c3cccnc32)cc1 | 0.9 | -8.0 | -1.6 | 0.2 | -4.5
COc1ccc(NC(=O)COc2nsnc2N2CCCCC2)cc1 | 4.1 | -33.7* | -0.1 | 0.0 | 0.2

Source: PubChem (National Center for Advancing Translational Sciences (NCATS))
